Sampled rows, rich in hits. Any-hit rate of the full collection: about 21%.
DT40 TDP1 no CPT – qHTS for Inhibitors of human tyrosyl-DNA phosphodiesterase 1 (TDP1): qHTS in cells in absence of CPT; DT40 Tdp1-/- hTDP1 cells, no CPT, ATP luminescence, 48 h; Potency, µM (top dose mostly 46.2 µM), for inactives: at the highest dose activity change, negative = growth inhibition, actives largely listed as inhibitors; 420,000 compounds, 15% hits; note: potency is the fitted concentration of half-maximal effect; nearly all actives have a fitted effect of over 55% in size
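A cellular qHTS used chicken DT40 cells lacking endogenous Tdp1 but carrying stably transfected human TDP1. Compounds were applied without camptothecin, and cell growth kinetics were judged by ATP-dependent luminescence after ≥48 hr.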
IL1B secr inh – inflammasome signaling inhibition, IL-1 beta readout; THP-1 LPS/ATP IL-1B secretion, AlphaLISA, 16 h; stronger effect = lower value; activity change, % at 57.5 µM; 360,000 compounds, 4.7% hits; AID 743279; in the data active = activity change below about -50%; inconclusive = mostly about -30% to -49%
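THP-1 cells pretreated 1 hr with compounds (up to 57.5 uM final), then stimulated with LPS (250 ng/mL final) plus ATP (1.25 mM final); secreted IL-1B measured by AlphaLISA after 16 hr, decreased signal indicating inhibition.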
ELG1 DNA repair – blocks ELG1-dependent DNA repair in HEK293T cells | HEK293T ELG1-luciferase reporter, luminescence, 16 h; DNA damage induced by 5-fluorouridine | Potency, µM (doses to about 46.1 µM), without a hit: at the top dose activity change, negative = inhibition, actives largely listed as inhibitors | AID 504467 | 330,000 compounds, 2.3% hits; note: potency is the fitted concentration of half-maximal effect; nearly all actives have a fitted effect of over 55% in size
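Step one: seed 2,000 cells per well. Step two: pin-transfer compound or DMSO alongside 5-fluorouridine. Step three: incubate 16 hr, 37 °C, 5% CO2. Step four: add ONE-Glo, wait 30 min, read luminescence.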
VP16 counter – Gal4-VP16 reporter inhibition counter-screen. Drosophila S2 Gal4-VP16 UAS-luciferase, luminescence, 20 h. Potency, µM (titrated, usually from 53.6 µM), without a hit: top-dose activity, negative = inhibition, hits mostly inhibitors. 310,000 compounds, 3.5% hits. AID 2546;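 note: Gal4-VP16 expression switched on by copper sulfate through the metallothionein promoter; potency is the fitted concentration of half-maximal effect; nearly all actives have a fitted effect of over 50% in size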
RORg inh – ROR gamma (mouse) transcription inhibition; 310,000 compounds, 5.4% hits; Drosophila S2 Gal4-RORgamma UAS-luciferase reporter, 20 h; Potency, µM (titrated, usually from 53.6 µM), for the others: top-dose activity change, negative = inhibition, usual class: inhibitors; note: potency is the fitted concentration of half-maximal effect; nearly all actives have a fitted effect of over 60% in size
Target sequence (P51450 whole entry, looked up, the tested form may be a part): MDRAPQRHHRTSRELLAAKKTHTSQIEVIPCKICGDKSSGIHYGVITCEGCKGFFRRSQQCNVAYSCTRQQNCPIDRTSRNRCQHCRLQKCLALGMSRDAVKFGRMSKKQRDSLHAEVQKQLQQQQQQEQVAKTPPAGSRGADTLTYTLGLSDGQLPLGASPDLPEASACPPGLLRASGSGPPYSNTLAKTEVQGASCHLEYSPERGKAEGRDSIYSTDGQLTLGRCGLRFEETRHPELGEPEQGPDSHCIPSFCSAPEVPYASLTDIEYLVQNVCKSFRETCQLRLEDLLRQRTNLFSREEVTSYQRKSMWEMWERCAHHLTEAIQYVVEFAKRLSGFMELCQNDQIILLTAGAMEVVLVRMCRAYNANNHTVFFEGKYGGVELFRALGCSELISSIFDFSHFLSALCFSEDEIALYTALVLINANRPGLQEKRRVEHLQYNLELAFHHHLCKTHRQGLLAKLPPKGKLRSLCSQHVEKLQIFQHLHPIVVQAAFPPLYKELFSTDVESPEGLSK
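Read-out: Photinus luciferase luminescence; inhibitors lower reporter signal. Insect Schneider cells with Gal4-ROR gamma fusion under metallothionein promoter, UAS reporter; 700 uM final copper sulfate induction, 20 hr, ambient temperature.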
DT40 TDP1 CPT – DT40-hTDP1 cell growth loss with CPT; 420,000 compounds, 12% hits; AID 686979; Potency, µM (titrated, usually from 46.2 µM), inactives show top-dose activity change, negative = growth inhibition, actives largely listed as inhibitors; chicken DT40 Tdp1-/-;hTDP1 cells + 20 nM CPT, ATP luminescence, 48 h; note: potency is the fitted concentration of half-maximal effect; nearly all actives have a fitted effect of over 55% in size
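Chicken DT40 Tdp1-/- cells stably complemented with human TDP1 were seeded at 400 cells/well in medium containing 20 nM camptothecin, exposed to pin-transferred compounds, and grown at 37 °C for at least 48 hr. Viability was read as ATP luminescence.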
Numbers without * were called inactive; u = inconclusive; x = no result given; [ ] = another dose, or the depositor's remark. Unless noted, calls come from the whole dose curve; as a rule, active = well fitted curve in the direction sought with a large enough effect; inconclusive = small, poorly fitted or top-dose-only effect, or another doubt; inactive = no such curve, though single readings can be large; an effect the other way counts as inactive or inconclusive. % is set by controls: 0 for no effect and ±100 for the full control effect.

SMILES | DT40 TDP1 no CPT | IL1B secr inh | ELG1 DNA repair | VP16 counter | RORg inh | DT40 TDP1 CPT
Cc1c(CCNC(=O)c2ccc(Br)o2)sc2nc(-c3ccc(F)cc3)nn12 | 4.6µM* | x | x | x | x | 12µM*
COc1ccc(-c2ccc(CN3C(C)C(=O)N(Cc4cn(Cc5ccco5)nn4)CCS3(=O)=O)cc2)cc1 (configuration not stated) | 23µM* | 6 | x | x | x | 21µM*
COc1ccc(C(=O)N2CCC3(CCN(C(=O)Nc4cccc(F)c4)CC3)CC2)cc1 | u | x | x | 9% | 16% | -25%
C=CCc1c(C)[nH]c(=O)[nH]c1=O | 6% | 34 | -2% | -3% | -2% | 10%
N=c1sccn1CC(=O)N1N=C(c2ccc(Cl)cc2)CC1c1ccco1 (configuration not stated) | 23µM* | -27 | 15% | 9% | 1% | u
C[C@@H]1CN([C@H](C)CO)C(=O)CCCn2nncc2CO[C@@H]1CN(C)S(=O)(=O)c1cccs1 | -8% | -4 | x | x | x | -6%
CN1C2CCC1CC(NS(=O)(=O)c1cccc(C(F)(F)F)c1)C2 (configuration not stated) | 6% | -76* | 0% | -1% | 0% | -8%
O=S1(=O)c2ccc(Br)cc2N2CCC[C@@H]2CN1C1CC1 | u | 19 | x | x | x | u
C=CCN1C(=O)c2ccc(C(=O)N(CC)CC(=O)Nc3cc(Cl)ccc3C)cc2C1=O | -18% | 5 | 10% | x | x | 1%
COc1ccc2c(c1)c1c(c(=O)n(-c3ccc(C)cc3)c(=O)n1CC(=O)NCC1CCCO1)n2C (configuration not stated) | u | 37 | x | x | x | -15%
CC(C)C1C(=O)N(Cc2cn(Cc3ccco3)nn2)CCS(=O)(=O)N1Cc1ccc(-c2ccc(Cl)c(Cl)c2)cc1 (configuration not stated) | 3.3µM* | -23 | x | x | x | 4.6µM*
COC(=O)C1C2OC(C(Br)C2Br)C1C(=O)OC (configuration not stated) | 5% | 27 | x | x | x | 11%
CC(C)(C)N1C(=O)[C@H]2[C@@H](c3ccc(Br)cc3)N3C(=O)N(c4ccc(Br)cc4)C(=O)[C@@]3(Cc3ccccc3)[C@H]2C1=O | u | -21 | 9% | -1% | -19% | 21µM*
COC(=O)c1ccc(C2C=C(c3ccc(Cl)cc3)Nc3nc4ccccc4n32)cc1 (configuration not stated) | 8.2µM* | x | x | x | x | 9.2µM*
COc1ccc(C(=O)N2CCC3(CC2)CN(CC(C)C)C3)cc1 | -7% | x | x | 1% | 16% | 6%
Cc1ccc(C2CC(c3ccccc3C)n3nc(N)nc3N2)cc1 (configuration not stated) | 2% | 26 | 3% | 5% | 32% | -3%
CO[C@H]1[C@H](NC(=O)c2ccsc2)c2ccccc2C12CCN(Cc1cccc3ncccc13)CC2 | u | x | x | x | x | -11%[9.04 µM]
CC(C)C[C@H](NC(=O)c1[nH]cnc1C(=O)N[C@@H](C)c1ccccc1)C(=O)OC(C)(C)C | u | -4 | u | 0.63µM* | 0.63µM* | u
Cc1ccccc1C(=O)OCC(=O)Nc1cccc(S(=O)(=O)NC2=NCCC2)c1 | 19% | -12 | 4% | x | x | 2%
O=C(Oc1ccccc1)N1CCC2(CCCN(c3ccccn3)C2)CC1 | u | x | x | -4% | -28% | -1%
Cn1cnc([N+](=O)[O-])c1Sc1ccncn1 | 13µM* | -5 | x | x | x | -28%
O=C1c2ccccc2C(=O)N1OCCCN1C(=O)c2ccccc2S1(=O)=O | -10% | 15 | x | x | x | -1%
Cc1nc2ccc(S(=O)(=O)Nc3cc(-c4nc5cccnc5s4)ccc3C)cc2s1 | 21µM* | 42 | u | 3% | -3% | u
O=C(Nc1ccc(Cl)cn1)c1cccc(F)c1 | 4.6µM* | 11 | u | -1% | -11% | 7.3µM*
CCN(CC)c1ccc2cc(C(C)=O)c(=O)oc2c1 | 0% | 30 | u | -4% | 25% | -7%
SMILES | DT40 TDP1 no CPT | IL1B secr inh | ELG1 DNA repair | VP16 counter | RORg inh | DT40 TDP1 CPT
CC(C)c1ccc(NC(=O)C2(C)Cc3c(-c4ccc(C(N)=O)cc4)ccnc3O2)cc1 (configuration not stated) | 16µM* | 9 | x | x | x | 16µM*
Nc1ccc(-c2cc(-c3ccc(N)cc3)nc(-c3ccccc3)n2)cc1 | -12% | -6 | 11% | 6% | 27% | -9%
Cn1c(-c2ccc(-c3ccccc3)cc2)c[nH]c1=S | u | -26 | u | 2.2µM* | 0.79µM* | 8.2µM*
CCCCC(CC)COC(=O)CC(C(=O)OCC(CC)CCCC)S(=O)(=O)O (configuration not stated) | u | x | x | -6% | 1% | -10%
COc1ccc(CNc2nc(-c3ccc(N(C)C)cc3)nc3ccccc23)c(OC)c1 | 4.1µM* | x | x | 5µM* | 5µM* | 4.1µM*
Cc1ccc(NC(=O)c2ccc(-c3cc(Cl)ccc3Cl)o2)c(C)c1 | u | -17 | x | x | x | 21µM*
CCC(C(=O)NCCc1c[nH]c2ccc(C)cc12)c1ccccc1 (configuration not stated) | u | -24 | -14% | 5% | 2% | -3%
O=C(N/N=C/c1ccnc2ccccc12)c1ccccc1O | 12µM* | -20 | u | -12% | -41% | 3.3µM*
COc1ccc(-n2nnc3c(=O)n(CC(=O)Nc4ccc5c(c4)OCCO5)cnc32)cc1OC | 1% | 0 | u | -26% | -42% | 7%
CC(=O)Nc1c(Cl)cc2c(c1Cl)C(=O)c1ccccc1-2 | 1% | -19 | x | x | x | 12%
Cc1cccc(/C(N)=N/OC(=O)Cc2cccc3ccccc23)c1 | -5% | 24 | -3% | -8% | -20% | 2%
COc1cc(C2NC(=O)CS2)cc(OC)c1OC (configuration not stated) | -25% | 5 | -7% | -8% | -12% | 4%
CC(C)N1CCc2c(sc(NC(=O)C3CCCCC3)c2C(N)=O)C1 | u | -55* | u | -27% | -38% | u
Cc1cc(C(=O)N2CCN(c3ccccc3Cl)CC2)c(C)o1 | 12µM* | u | 29% | x | x | 21µM*
Cc1ccc(NC(=O)C(=O)c2c(-c3ccccc3)cc3ccccn23)cc1S(=O)(=O)N1CCOCC1 | u | -18 | 9.2µM* | -5% | 8% | u
COC(=O)C1=C(C)NC(=O)NC1c1ccc(-c2ccccc2Cl)o1 (configuration not stated) | 16µM* | 24 | 28% | -5% | u | 10µM*
Cc1nn(-c2ccccc2)c(Cl)c1C1C(C#N)=C(N)OC2=C1C(=O)CC(C)(C)C2 (configuration not stated) | u | 34 | -15% | 10% | 0% | u
Cc1ccc(NC(=O)NCCSc2ccc(C)cc2)cc1 | -16% | -8 | 6% | -7% | 25% | -18%
Cc1ccc(/C=C2\SC(=S)N(CCC(=O)N3CCOCC3)C2=O)cc1 | 18µM* | 12 | -24% | 4% | -15% | 16µM*

Screening results as filed in PubChem BioAssay.
